Reference: PMC5540273 (PLoS ONE, 2017)

Test system: LCK
Conditions: concentration: 1 μM,replicates: in singlicate; n = 1
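Further: KINOMEscan kinase panel screen.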

Compound	%Inh [%]
Cn1ccc2ncnc(Oc3ccc(NC(=O)Nc4cc(C(C)(C)C)on4)c(Cl)c3)c21	98.2
CC(=O)Nc1ccc(-c2cc3ncnc(SCC(=O)O)c3s2)cc1	1
CN(c1ccccc1CNc1nc(Nc2ccc3c(c2)CC(=O)N3)ncc1C(F)(F)F)S(C)(=O)=O	78
FC(F)(F)c1cc(Br)cc(Nc2nccc(-c3cnn4ncccc34)n2)c1 [GW810578]	4
O=C1NCCc2[nH]c(-c3ccncc3)cc21	9
O=C(Nc1cccc(C(F)(F)F)c1)c1cccc(Oc2ccc3nccn3n2)c1	63
Cc1ccc(CC(=O)N2CCc3cc(-c4cn(C)c5ncnc(N)c45)ccc32)cc1 [GSK2634758]	38
COC(=O)c1cccc(NC(=O)NC2CCN(c3ccnc(NCc4ccc(F)cc4)n3)CC2)c1 [GSK1379860]	4
Cn1ccc2ncnc(Oc3ccc(NC(=O)Nc4ccnc(C(F)(F)F)c4)c(Cl)c3)c21	0
O=C(NOCC1CC1)c1cc(Br)c(F)c(F)c1Nc1ccc(I)cc1Cl	0
COc1ccc(Nc2nccc(N3CCC(NC(=O)c4cccc(C#N)c4)C3)n2)cc1 (stereo not shown) [GSK1379730]	23
COc1cccc(C2=C(Nc3cccc(Cl)c3)C(=O)NC2=O)c1 [SB-341556]	15
Cc1n[nH]c2cc(Nc3ccnc(Nc4cccc(CN5CCOCC5)c4)n3)ccc12 [GW682569]	71
C[C@@H]1CNc2c(sc3ccc4nc(-c5ccncc5)ccc4c23)C(=O)N1	13
C[C@@H]1CCN(C(=O)N2CCCC2)C[C@@H]1N(C)c1ncnc2[nH]ccc12	41
Cl.c1ccc(Oc2ccc(Nc3ccnc4cc(-c5ccc(CN6CCNCC6)o5)ccc34)cc2)nc1 [GW567142]	82
COc1cc2c(Nc3ccc(NC(=O)c4ccccc4)cc3)ncnc2cc1OCCCN1CCOCC1 [GSK301329]	87
c1ccc(Oc2ccc(Nc3ccnc4ccc(-c5ccccn5)cc34)cc2)cc1 [GW407034]	83
COc1cc2ncn(-c3cc(OCC4CCCCC4)c(C(N)=O)s3)c2cc1OC [GSK204559]	37

Compound	%Inh [%]
C[C@@H]1CNc2c(sc3ccc4nc(-c5ccc(O)cc5)ccc4c23)C(=O)N1	0
NC(=O)c1ccc(-c2cc3ncnc(SCC(=O)O)c3s2)cc1	2
CS(=O)(=O)Nc1ccc(-c2ccnc3[nH]ccc23)cc1 [GSK993273]	25
N#Cc1cccc(C(=O)NC2CCN(c3ccnc(Nc4ccc(F)cc4)n3)C2)c1 (stereo not shown) [GSK1379708]	22
CS(=O)(=O)c1cccc(CNc2nc(Nc3ccc4c(c3)[C@@H]3C[C@@H]4CNC3=O)ncc2C(F)(F)F)c1	0
COc1cc(Nc2nccc(N3CCC(NC(=O)c4cccc(C#N)c4)C3)n2)cc(OC)c1OC (stereo not shown) [GSK1379751]	0
CN1CCN(CCCNc2nccc(-c3c(-c4ccc(F)cc4)nn4cc(C(N)=O)ccc34)n2)CC1 [GW622475]	51
COc1cccc(OC)c1C(=O)Nc1cccc(-c2nn3ccccc3c2-c2ccnc(Nc3cccc(F)c3)n2)c1 [GSK361065]	24
CCOC(=O)N1CCC(n2cnc(-c3ccc(F)cc3)c2-c2ccnc(N)n2)CC1 [SB-219952]	0
COC(=O)Nc1nc2cc(Oc3ccc(NC(=O)Nc4cc(C(F)(F)F)ccc4Cl)cc3)ccc2[nH]1.Cl [GW697465]	98.9
CS(=O)c1ccc(-c2coc3ccc(-c4n[nH]c(=O)o4)cc23)cc1 (stereo not shown)	0
Cn1ccc2ncnc(Oc3ccc(NC(=O)Nc4cncc(C(F)(F)F)c4)c(Cl)c3)c21	50
Nc1nccc(-c2ccc3c(N)n[nH]c3c2)n1 [GSK1034945]	0
NC(=O)Nc1sc(-c2ccc(F)cc2)cc1C(N)=O [GW789449]	32
CN1CCN(CCNc2nc3cc(Oc4ccc(NC(=O)Nc5cc(C(F)(F)F)ccc5F)cc4)ccc3[nH]2)CC1.Cl.Cl [GW768504]	22
Cl.Nc1n[nH]c2cc(-c3ccccn3)ccc12 [GSK2189892]	12
CCn1c(-c2nonc2N)nc2cncc(CNC3CCNCC3)c21.Cl [SB-747651]	0
Cn1ccc2ncnc(Oc3ccc(NC(=O)Nc4cccc(C(F)(F)F)c4)c(Cl)c3)c21	79
